# Sampled rows, rich in hits. Any-hit rate of the full collection: about 3.6%.
# WT yeast gro inh – growth inhibition of WT yeast, mitochondrial fusion screen; hit rate 2.1% among 190,000; mitochondrial fusion phenotypic screen, WT strain; inhibition, % at 10 µM; AID 1362; in the data active = inhibition above about 58%; tested in S. cerevisiae
# PTEN del growth – growth suppressors of cells with PTEN tumor suppressor deletion. HCT116 PTEN-null viability, CellTiter-Glo, 60 h; hits give low values. hit rate 1.2% among 140,000. viability, % at 10 µM;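 active = viability at or below a set limit, 4 SD under the median of all tested compounds, cut at about 3.7% in these data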;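 note: PTEN knockout HCT116 line with beta catenin targeted HCT116 as companion control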
# DAT uptake mod – changed human dopamine transporter uptake under cocaine IC80; Q01959; LLC-PK1 hDAT cells, [14C]-dopamine uptake with cocaine IC80; actives deviate in either direction; B-score at 10 µM; hit rate 1.3% among 110,000;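 active = Z score or B-score, a plate-position-corrected score, falls beyond the plate's 99.7% confidence bounds, in either direction; inactive = both scores lie inside the 99.7% bounds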;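 note: scored against the spread of the other compound wells on the same plate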
# Target sequence (Q01959 whole entry, looked up): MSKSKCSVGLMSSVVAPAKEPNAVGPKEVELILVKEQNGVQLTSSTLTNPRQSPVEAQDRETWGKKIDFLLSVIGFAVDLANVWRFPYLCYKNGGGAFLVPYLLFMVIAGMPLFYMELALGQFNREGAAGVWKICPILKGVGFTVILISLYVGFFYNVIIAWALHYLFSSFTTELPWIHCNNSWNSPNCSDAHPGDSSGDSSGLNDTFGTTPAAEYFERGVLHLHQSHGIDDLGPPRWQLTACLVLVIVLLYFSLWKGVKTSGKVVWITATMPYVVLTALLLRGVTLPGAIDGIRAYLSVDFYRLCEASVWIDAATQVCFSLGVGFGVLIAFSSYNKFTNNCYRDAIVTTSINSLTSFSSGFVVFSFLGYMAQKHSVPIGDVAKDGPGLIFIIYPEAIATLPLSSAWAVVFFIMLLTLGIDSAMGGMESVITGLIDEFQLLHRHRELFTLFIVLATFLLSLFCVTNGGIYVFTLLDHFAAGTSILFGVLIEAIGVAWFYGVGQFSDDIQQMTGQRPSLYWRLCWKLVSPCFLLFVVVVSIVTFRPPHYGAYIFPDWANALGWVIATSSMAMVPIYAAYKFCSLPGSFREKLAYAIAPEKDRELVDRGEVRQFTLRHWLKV
# bCat KO growth – beta-catenin-lacking colon tumor cell growth suppression. HCT116 beta-catenin knockout viability, CellTiter-Glo, 60 h; hits give low values. viability, % at 10 µM. hit rate 1.5% among 140,000. AID 818;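 active = viability at or under a set limit, the compound median less 4 SD, cut at about 6% in these data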;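 note: 0% = Hyamine 1622 control at 20 µM and 100% = untreated cell control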
# Starred values were filed as active, the others as inactive; nt = no result given.
SMILES,WT yeast gro inh,PTEN del growth,DAT uptake mod,bCat KO growth
CCOC(=O)C1=C(C)Nc2ccccc2N=C1NC(=O)/C=C/c1ccc(OC)cc1OC,1,nt,nt,nt
COc1ccc(Cc2n[nH]c(=S)n2Cc2ccccc2)cc1Cl,9,nt,nt,nt
CCCOC(=O)c1ccc(Oc2c(-c3ccc(OC)cc3O)n[nH]c2C)cc1,-3,13,-0.25,3.5*
CCCCc1nc(NCCN2CCOCC2)c(C#N)c2c1COC(C)(C)C2,23,90,2.6*,91
CCc1ccc2c(c1)C(c1ccc(N3CCOCC3)cc1)=NNC(c1ccncc1)=N2,68*,nt,nt,nt
CN1C/C(=C/c2cccnc2)C(=O)/C(=C/c2cccnc2)C1,-1,2.1*,nt,2.1*
COC(=O)c1ccccc1NC(=O)c1sc(N)nc1C,-6,109,1.5,103
Cc1ccc(NC(=O)CSc2nnc(CSc3nc(C)cc(C)n3)n2Cc2ccco2)c(C)c1,3,90,2.7*,72
COCC(=O)N/N=C(\C)CC(=O)NCc1ccco1,1,nt,nt,nt
CC1(C)CC(=O)C(C=Nc2ccccc2)=C(O)C1,11,102,0.12,80
CC(C)CN1C(=S)SC(C)(C)C1n1oc(=O)n(-c2ccc(Cl)cc2)c1=O (centres undefined),-5,0.8*,-0.23,2.3*
Cc1cc(C(=O)N/N=C/c2cc([N+](=O)[O-])ccc2O)c2ccccc2n1,-2,3.0*,nt,9
Cc1cccc(/C(N)=N/OC(=O)N2c3ccccc3Sc3ccccc32)c1,67*,39,-0.99,34
CCOC(=O)c1cnc(-n2nc(C)cc2C)nc1Nc1ccccc1OC,13,87,0.5,87
CC(=O)c1ccc(N2CCN(S(=O)(=O)c3cccc4nsnc34)CC2)cc1,-6,nt,nt,nt
O=C(c1ccc(-c2ccccc2)cc1)C1CCCN(C(=O)c2ccncc2)C1 (centres undefined),28,nt,nt,nt
CC1(C)C(=O)OC(c2cccn2-c2cccc([N+](=O)[O-])c2)C2(CCCCC2)C1=O (centres undefined),78*,62,nt,54
O=[N+]([O-])c1ccc(-c2nc3ccc([N+](=O)[O-])cc3[nH]2)cc1,13,5,0.59,15
COc1ccc2c(c1)C=C(C(=O)NCc1ccc(Cl)cc1)CO2,68*,91,0.0025,84
NC(=O)C1CCCNC1 (centres undefined),nt,nt,-0.63,nt
Cc1ccc(-c2cc(C(=O)N3CCCc4ccccc43)no2)cc1,64*,nt,nt,nt
CCN(CC)CCCNC(=O)CSc1nc(C)cc(C)n1,-5,nt,nt,nt
CCn1c2ccccc2c2cc(NC(=O)CSc3nnc(-c4ccc(OC)c(OC)c4)n3N)ccc21,-1,61,-0.058,52
Cc1cccc(CN2CCN(Cc3nc4c(s3)CCCC4)CC2CCO)n1 (centres undefined),8,nt,nt,nt
CC(=O)Nc1sc(C)c(C)c1C(=O)OCC(=O)Nc1cc(S(=O)(=O)N2CCCCC2)ccc1Cl,11,3.1*,nt,40
SMILES,WT yeast gro inh,PTEN del growth,DAT uptake mod,bCat KO growth
Cc1onc(-c2c(F)cccc2Cl)c1C(=O)OCN1C(=O)c2ccccc2C1=O,-5,105,0.63,98
Cc1ccc2c(c1)c(Sc1ccccc1)c(CC(=O)O)n2C,-31,96,nt,90
c1ccc(OCc2nc3c4c(ncn3n2)-c2ccccc2CC42CCCC2)cc1,13,66,nt,69
CC1(C)C(C=C(Cl)Cl)C1C(=O)Nc1ccc([N+](=O)[O-])cc1 (centres undefined),73,2.4*,nt,3.9*
COCCN=c1scc(-c2cccs2)n1/N=C/c1ccc(O)c(O)c1O,3,59,nt,60
O=C1c2cnc3nc(SCc4ccccc4)nn3c2CC2c3ccccc3CCN12 (centres undefined),80*,72,-0.22,70
COc1cc(/C=N/N=C(/C(=O)c2ccccc2)c2ccccc2)cc(OC)c1O,72*,55,nt,74
COc1ccc(-c2nc(C)ncc2N=Nc2ccccc2)cc1,98*,90,0.16,97
Cc1cc(OC(=O)c2cccs2)ccc1C(C)C,33,98,-1.5,104
COc1cc2c(cc1OC)CN(c1ccc(-c3ccccc3OC)nn1)CC2,0,7,1.1,2.7*
CN(C)CCNC(=O)COc1ccc(C23CC4CC(CC(C4)C2)C3)cc1,96*,nt,nt,nt
Oc1ccc(/C=N/Nc2ncc(Br)cn2)c(O)c1,31,8,nt,6.0*
CCOC(=O)N1CCC(N2Cc3cccc(C(=O)Nc4ccc(CC)cc4)c3C2=O)CC1,69*,49,4*,54
CSc1ccccc1NC(=S)N/N=C/c1cccn1Cc1ccc(F)cc1,65*,nt,nt,nt
COc1ccccc1NC(=O)CN1CCN(CC(=O)Nc2ccc3c(c2)OCO3)CC1,-6,81,-4.3*,87
Cc1cc(-c2nnc3n2N=C(c2ccc(-c4ccccc4)cc2)CS3)n[nH]1,17,3.1*,0.77,19
Cc1ccc(CSCCNS(=O)(=O)c2ccccc2)cc1,24,99,nt,88
Cc1ccc(C)c(NC(=O)c2ccccc2C(=O)c2ccccc2)c1,63*,nt,nt,nt
CCC(=O)NC(=S)NNC(=O)c1ccc(O)cc1,-6,nt,nt,nt
COc1ccc(NC(=O)CCCn2c(=O)c3sccc3n(Cc3ccccc3)c2=O)cc1,-7,0.8*,nt,11
O=C(O)CCc1ccc(-c2ccccc2)n1Cc1ccco1,0,102,1.4,116
N#C/C(=N\Nc1ccccc1Cl)C(=O)c1ccccc1,6,87,nt,83
O=C(Nc1nc(-c2cc(Cl)sc2Cl)cs1)c1ccccc1,68*,52,-1.5,43
N#CC1=C(N)Nc2nc3ccccc3n2C1c1ccc(Cl)cc1 (centres undefined),31,83,nt,89
O=c1cc(N2CCCCC2)c(-c2ccccc2)nn1Cc1ccc(Cl)cc1,30,27,0.79,31
SMILES,WT yeast gro inh,PTEN del growth,DAT uptake mod,bCat KO growth
O=C(CCl)N(c1ccc(Cl)cc1)c1c[nH]c2ccccc12,14,1.8*,0.52,1.7*
Cc1ccn2c(Nc3ccccc3C)c(-c3ccccn3)nc2c1,72*,nt,nt,nt
O=C1O[C@@H]([C@H](O)CO)C(O)=C1O,nt,nt,0.0053,nt
O=C(Nc1ccccc1)/C(=C1\CCCN1)[N+](=O)[O-],13,nt,nt,nt
COc1ccccc1C(=O)Nc1ccccc1C(=O)N1C(C)CCCC1C (centres undefined),0,nt,nt,nt
COc1ccc(-c2nsc3c(N4CCCCC4)ncnc23)cc1,8,95,-1.6,92
COc1ccc(CN2CCN(CC(O)Cn3c4ccccc4c4ccccc43)CC2)cc1 (centres undefined),86,14,nt,16
COc1ccc(Cc2nnc(N/N=C/c3ccc(O)cc3)[nH]c2=O)cc1OC,-6,7,nt,5.5*
CCN1C(=O)S/C(=C/c2c(OCc3ccc(C(=O)O)cc3)ccc3ccccc23)C1=O,73*,85,nt,82
Cc1ccc(NC(=O)ON=C2CCCC2)cc1,9,84,nt,91
COc1cccc(/C=C/C(=O)OCC(=O)Nc2ccc(Cl)cn2)c1,6,nt,nt,nt
Cn1cnc([N+](=O)[O-])c1S(=O)(=O)c1cccc(Cl)c1,29,0.9*,nt,1.2*
Oc1ccccc1/C=N/Nc1cc(N2CCCC2)nc(N2CCCC2)n1,74*,21,nt,24
O=C(Nc1ccc(Cl)cc1)NC1CCCCC1,2,95,-0.13,108
COc1ccccc1NC1=C(N2CCCCC2)C(=O)c2ccccc2C1=O,52,5,nt,3.1*
